Laboratory results as given in PubChem BioAssay (EPA / NIEHS).
Where “and” joins values, the source holds several entries; their conditions need not be identical. Identical values can stand only once. Where a structure was tested more than once in an assay, its records may differ in their call. Calls of active or inactive are those of the source. The calls were made as follows: active = hit-call score of the fitted dose curve at least 0.9, where 1 is the maximum; inactive = score below 0.9.

What was measured:
[1] = BSK_hDFCGF_SRB: Viability Assessment in the BioMAP Diversity Plus: hDFCGF Assay (AID 2283061); conditions: primary human foreskin fibroblasts;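 also: cells exposed to compound for 24 h before the read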
Method in brief: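 Viability was read as total protein: after 10% TCA fixation, wells were stained with 0.1% sulforhodamine B and read at 560 nm. Primary human foreskin fibroblasts were dosed for 24 h, with bidirectional fitting versus DMSO.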

[2] = read-out: TIMP metallopeptidase inhibitor 1 (TIMP1), TIMP1 (gene 7076); experiment: BSK_hDFCGF_TIMP1: BioMAP Diversity Plus: hDFCGF Assay for TIMP metallopeptidase inhibitor 1 (TIMP1) Biomarker Activity (AID 2283062); conditions: primary human foreskin fibroblasts; actives raise or lower the signal
Method in brief: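 TIMP-1 measured by ELISA 24 h after chemical dosing of primary human skin fibroblasts, with gain or loss fitted relative to DMSO. Parallel SRB staining (560 nm) monitored overt cytotoxicity.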

[3] = read-out: Monokine induced gamma interferon (MIG), CXCL9 (gene 4283); experiment: BSK_hDFCGF_MIG: BioMAP Diversity Plus: hDFCGF Assay for Monokine induced gamma interferon (MIG) Biomarker Activity (AID 2283063); conditions: primary human foreskin fibroblasts; actives raise or lower the signal
Method in brief: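 Human primary foreskin fibroblasts in the hDFCGF system, exposed to test chemical for 24 h; MIG measured by ELISA. Bidirectional curve fitting against DMSO negative control as activity baseline.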

[4] = read-out: Matrix Metallopeptidase 1 (MMP1), MMP1 (gene 4312); experiment: BSK_hDFCGF_MMP1: BioMAP Diversity Plus: hDFCGF Assay for Matrix Metallopeptidase 1 (MMP1) Biomarker Activity (AID 2283064); conditions: primary human foreskin fibroblasts; actives raise or lower the signal
Method in brief: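 Primary human foreskin fibroblasts exposed to chemicals for 24 h; MMP1 measured by ELISA. Cytotoxicity tracked by SRB staining in parallel cultures; bidirectional fit relative to DMSO.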

[5] = read-out: Vascular cell adhesion molecule 1 (VCAM1), VCAM1 (gene 7412); experiment: BSK_hDFCGF_VCAM1: BioMAP Diversity Plus: hDFCGF Assay for Vascular cell adhesion molecule 1 (VCAM1) Biomarker Activity (AID 2283065); conditions: primary human foreskin fibroblasts; actives raise or lower the signal;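 as to AC50: VCAM-1 protein level quantified by ELISA after 24 h chemical exposure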
Method in brief: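 ELISA readout of VCAM-1 on human dermal fibroblast primary cultures, 24 h after chemical exposure. Gain or loss of signal fitted in both directions against DMSO baseline.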

[6] = read-out: Plasminogen activator inhibitor-1 (PAI1), SERPINE1 (gene 5054); experiment: BSK_hDFCGF_PAI1: BioMAP Diversity Plus: hDFCGF Assay for Plasminogen activator inhibitor-1 (PAI1) Biomarker Activity (AID 2283066); conditions: primary human foreskin fibroblasts; actives raise or lower the signal
Method in brief: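 Primary dermal fibroblasts (human foreskin), hDFCGF system; compound 24 h; PAI-1 by ELISA; bidirectional fit vs DMSO control.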

[7] = read-out: Intercellular Adhesion Molecule 1 (ICAM1), ICAM1 (gene 3383); experiment: BSK_KF3CT_ICAM1: BioMAP Diversity Plus: KF3CT Assay for Intercellular Adhesion Molecule 1 (ICAM1) Biomarker Activity (AID 2283067); conditions: primary human keratinocytes with fibroblasts; actives raise or lower the signal
Method in brief: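 Cell-surface ICAM-1 was measured by ELISA 24 h after dosing primary human skin keratinocytes co-cultured with fibroblasts. Parallel SRB staining tracked overt cytotoxicity. Gain or loss of signal was fitted relative to DMSO.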

[8] = read-out: Interferon-gamma inducible Protein 10 (IP10), CXCL10 (gene 3627); experiment: BSK_KF3CT_IP10: BioMAP Diversity Plus: KF3CT Assay for Interferon-gamma inducible Protein 10 (IP10) Biomarker Activity (AID 2283068); conditions: primary human keratinocytes with fibroblasts; actives raise or lower the signal
Method in brief: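 In a primary skin co-culture of keratinocytes and fibroblasts, IP-10 is quantified by ELISA at 24 h after dosing. SRB staining of parallel wells monitors overt toxicity. Curves are fitted both directions against DMSO.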

[9] = BSK_KF3CT_SRB: Viability Assessment in the BioMAP Diversity Plus: KF3CT Assay (AID 2283069); conditions: primary human keratinocytes with fibroblasts;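 also: total protein by sulforhodamine B staining as a cytotoxicity measure; read 24 h after compound addition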
Method in brief: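 Human keratinocyte and foreskin fibroblast co-culture exposed to chemical for 24 h. Total protein measured in parallel cultures by 0.1% sulforhodamine B staining after 10% TCA fixation, read at 560 nm; bidirectional fit relative to DMSO.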

[10] = read-out: Interleukin-1 alpha (IL1a), IL1A (gene 3552); experiment: BSK_KF3CT_IL1a: BioMAP Diversity Plus: KF3CT Assay for Interleukin-1 alpha (IL1a) Biomarker Activity (AID 2283070); conditions: primary human keratinocytes with fibroblasts; actives raise or lower the signal
Method in brief: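 Primary human keratinocyte plus foreskin fibroblast co-culture, dosed and measured at 24 h in 96-well plates. IL-1a level quantified by ELISA; bidirectional fit relative to DMSO.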

Row | Compound | outcome [1] | outcome [2] | outcome [3] | outcome [4] | outcome [5] | outcome [6] | outcome [7] | outcome [8] | outcome [9] | outcome [10] | AC50 [1] | AC50 [2] | AC50 [3] | AC50 [4] | AC50 [5] | AC50 [6] | AC50 [7] | AC50 [8] | AC50 [9] | AC50 [10]
1 | CC(C)(C)c1cccc(O)c1 | inactive | inactive | inactive | inactive | inactive | inactive | inactive | inactive | inactive | inactive |  |  |  |  |  |  |  |  |  | 
2 | COc1ccccc1NC(=O)CC(C)=O | inactive | inactive | inactive | inactive | inactive | inactive | inactive | inactive | inactive | inactive |  |  |  |  |  |  |  |  |  | 
3 | CCCCOCCOCCO | inactive | inactive | inactive | inactive | inactive | inactive | inactive | inactive | inactive | inactive |  |  |  |  |  |  |  |  |  | 
4 | CCOC(=O)CCCCCCCCC(=O)OCC | inactive | inactive | inactive | inactive | inactive | inactive | inactive | inactive | inactive | inactive |  |  |  |  |  |  |  |  |  | 
5 | C=CC(=O)OCC(CO)(COC(=O)C=C)COC(=O)C=C |  |  |  |  |  |  |  |  |  |  | 16.3 nM (active) | 16 nM (active) | 17.7 nM (active) | 146 nM (active) | 26.3 nM (active) | 26.6 nM (active) | 682 nM (active) | 1.08 µM (active) | 592 nM (active) | 517 nM (active)
6 | O=C(O)C(F)(F)OC(F)(F)C(F)(F)OC(F)(F)C(F)(F)C(F)(F)C(F)(F)F | inactive | inactive |  | inactive |  | inactive | inactive |  | inactive | inactive | 10400 nM (active) |  | 12 µM (active) and 48.6 µM (active) |  | 5.95 µM (active) and 13.8 µM (active) |  |  | 32.2 µM (active) and 30 µM (active) |  | 
7 | CC(C)(CO)CO | inactive | inactive | inactive | inactive | inactive | inactive | inactive | inactive | inactive | inactive | 4620 nM (active) |  |  |  |  |  |  |  |  | 
8 | CCCCN(CCO)CCO | inactive | inactive | inactive | inactive | inactive | inactive | inactive | inactive | inactive | inactive |  |  |  |  |  |  |  |  |  | 
9 | OCC(F)(OC(F)(F)C(F)(OC(F)(F)C(F)(F)C(F)(F)F)C(F)(F)F)C(F)(F)F (stereo not given) |  |  |  |  |  | inactive |  |  |  | inactive | 6.02 µM (active) and 5.36 µM (active) | 3330 nM (active) | 2.24 µM (active) and 2.52 µM (active) | 4.57 µM (active) and 4.92 µM (active) | 2.25 µM (active) and 2.1 µM (active) | 6180 nM (active) | 4.83 µM (active) and 3.33 µM (active) | 5.01 µM (active) and 4.55 µM (active) | 5.66 µM (active) and 4.19 µM (active) | 
10 | c1ccc(OCCOc2ccccc2)cc1 | inactive | inactive | inactive | inactive | inactive | inactive | inactive | inactive | inactive | inactive | 150 nM (active) |  |  |  |  |  |  |  |  | 2450 nM (active)
11 | CC=CC(=O)C1=C(C)C=CCC1(C)C | inactive | inactive | inactive | inactive | inactive |  | inactive | inactive | inactive | inactive |  |  |  |  |  | 16 nM (active) |  |  |  | 
